Source: PubChem BioAssay (several laboratories)
TIM10 inh: growth inhibitors of TIM10 yeast strain. S. cerevisiae TIM10 strain growth, BacTiter-Glo luminescence, 24 h. inhibition, % at 10 µM. AID 463195. 330,000 tested, 1.4% active;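 active means inhibition of 40% or more at the single tested concentration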;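 further: wild-type TIM10 isogenic control strain grown at permissive 25 °C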
PfHsp90 yeast 2: reduces growth (ATP signal) of yeast expressing P. falciparum Hsp90; inhibition, % at 9.4 µM; 310,000 tested, 0.32% active; S. cerevisiae expressing PfHsp90, BacTiter-Glo ATP, 48 h; yeast lacking PDR1 and PDR3 efflux regulators;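 active means every replicate shows inhibition above about 80%, whatever the replicate mean, limit read from the data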;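 further: 0% = DMSO neutral controls and 100% = 20 µM radicicol positive controls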
tim23-1 inh: inhibits growth of tim23-1 mutant yeast; inhibition, % at 20 µM; 330,000 tested, 1.3% active; S. cerevisiae tim23-1 growth, BacTiter-Glo luminescence, 24 h;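 active means growth inhibition of the mutant yeast at or above 50%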;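 further: temperature-sensitive mutant grown at 25 °C; plate controls were DMSO-treated mutant yeast for no effect and medium wells lacking yeast for full effect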
NALP3 yeast inh: blocks the NALP3 inflammasome reconstituted in yeast. Yeast reconstituted NLRP3/ASC/caspase-1, beta-gal luminescence, 24 h. inhibition, % at 10 µM. 330,000 tested, 0.39% active;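 active means inhibition of 50% or more; inactive means inhibition below 50%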;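 further: plate controls were induced DMSO wells for no effect and uninduced yeast grown without galactose for full effect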
tim10-1 inh: growth inhibitors of tim10-1 mutant yeast; inhibition, % at 20 µM; 330,000 tested, 2.2% active; S. cerevisiae tim10-1 ts strain growth, BacTiter-Glo, 24 h;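 active means inhibition of at least 40%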;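 further: mutant grown at 25 °C; 0% = DMSO wells with yeast and 100% = wells holding no yeast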
tim10-1 confirm: tim10-1 yeast growth inhibition, confirmed | shares compounds with tim10-1 inh | 7,400 tested, 56% active | inhibition, % at 20 µM | S. cerevisiae tim10-1 ts strain growth, BacTiter-Glo, 24 h;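 active means inhibition of yeast growth at or above a set limit in either of two repeat tests at 20 µM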;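 further: tim10-1 mutant grown at permissive 25 °C to find synthetic lethal compounds; 0% = DMSO yeast wells and 100% = medium wells without yeast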
Numbers without * were called inactive; / = no result shown. A selection: hits, their analogues and other compounds. The true share with any hit is near 3.7%.

SMILES	TIM10 inh	PfHsp90 yeast 2	tim23-1 inh	NALP3 yeast inh	tim10-1 inh	tim10-1 confirm
Cc1nc(-c2ccccc2)cc(=O)[nH]1	6.7	/	-0.4	15.2	8.0	/
COc1cccc(C(=O)OCCN2CCOCC2)c1	7.7	4.4	2.0	8.4	4.1	/
Cc1cccc(C)c1-n1c(C)cc(/C=N\NC(=O)CC(=O)NC2CCCCC2)c1C	22.0	16.8	22.3	-9.9	41.1*	27.4
CCC(=O)N1CCN=C1SCc1ccccc1	2.0	-3.9	3.6	0.0	-10.4	/
CSc1ccc(/C=C/C(=O)c2ccc(NC(=O)C(C)C)cc2)cc1	32.0	7.7	38.7	10.5	41.7*	40.2*
S=c1[nH]nc(-c2cc(-c3ccccc3)n[nH]2)n1/N=C/c1ccccc1	-10.4	-20.7	-7.2	15.6	-2.7	/
Cc1c(C(=O)NCCSc2ccc(Cl)cc2)cccc1[N+](=O)[O-]	29.8	-18.6	38.3	13.2	41.3*	37.0*
O=C(Nc1ccccc1)c1ccc(Br)o1	6.7	13.8	21.6	33.5	-10.6	/
CCOC(=O)c1c(NC(=O)CSc2nnnn2C)sc(C)c1C	14.7	0.3	11.7	14.9	18.1	/
O=C(NN1C(=O)CSC1=S)c1cccnc1	2.4	/	-3.5	14.8	-13.8	/
C[C@H]1COC2=C1C(=O)C(=O)c1c2ccc2c1CCCC2(C)C	/	-48.5	/	/	/	/
COc1ccccc1N1CCN(C(=O)c2oc3cc(C)cc(C)c3c2C)CC1	28.0	-6.4	30.5	6.0	44.9*	27.5
Cc1ccc(-n2nnnc2-c2cnn(-c3ccc(F)cc3)c2C(F)(F)F)cc1	5.5	33.4	28.0	5.1	41.4*	2.9
O=C(Nc1sc2c(c1C(=O)c1ccc(Cl)cc1)CCCC2)c1cccnc1	23.1	/	31.8	7.9	40.8*	28.0
C=CCc1c(C)nc(-c2ccccc2)nc1N/N=C/c1ccccc1	33.4	11.7	35.7	14.2	45.8*	31.8*
O=C(N/C(=C\c1ccc([N+](=O)[O-])cc1)C(=O)N1CCCCC1)c1ccccc1Br	0.0	-22.1	28.5	8.3	19.2	/
Cc1cc(O)c(C(C)C)cc1NC(=O)Nc1ccc([N+](=O)[O-])cc1	/	-0.2	/	/	/	/
Cc1cc(C)cc(-n2ncc3c2CCCC3NC(=O)c2csnn2)c1 (stereo not given)	17.1	-4.3	42.2	32.1	41.5*	26.6
N/C(=N\OC(=O)c1cccc2ccccc12)c1cccnc1	34.0	4.6	25.6	0.3	61.7*	65.3*
CCOc1ccc(NC(=O)c2cc3ccccc3cc2OC)cc1	0.7	13.5	14.4	21.6	7.6	/
CCOC(=O)COc1ccc(/C=C/[N+](=O)[O-])c(OCC(=O)OCC)c1	22.5	0.6	41.4	11.0	42.1*	49.5*
O=C(Cc1cccc2ccccc12)NN1C(=O)/C(=C\c2cccnc2)SC1=S	0.9	-31.2	3.2	-13.1	5.5	/
O=C(c1ccccn1)N1CCCC(N2CCN(c3cccc(C(F)(F)F)c3)CC2)C1 (stereo not given)	15.2	-5.9	11.2	10.6	11.4	/
CC1(C)CC[C@]2(C(=O)O[C@@H]3O[C@H](CO)[C@@H](O)[C@H](O)[C@H]3O)CC[C@]3(C)C(=CCC4[C@@]5(C)CC[C@H](O[C@@H]6O[C@H](C(=O)O)[C@@H](O[C@H]7OC[C@@H](O)[C@@H](O)[C@@H]7O)[C@H](O)[C@H]6O)C(C)(C)C5CC[C@]43C)[C@@H]2C1 (stereo not given in full)	-7.0	-7.0	14.1	3.1	5.5	/
Cc1c(CC(=O)O)c(=O)oc2cc(OCc3ccc(Br)cc3)ccc12	10.3	17.4	17.6	6.7	17.9	/
SMILES	TIM10 inh	PfHsp90 yeast 2	tim23-1 inh	NALP3 yeast inh	tim10-1 inh	tim10-1 confirm
N#CC(CC(=O)c1ccc(F)cc1)c1ccc2c(c1)OCO2 (stereo not given)	18.0	-7.4	38.9	12.5	40.5*	30.9*
O=c1c(O)c(-c2cc(O)c(O)c(O)c2)oc2cc(O)cc(O)c12	-20.4	-1.8	23.0	13.7	-10.8	/
CO/C=C\C=C/c1nnn(-c2ccc(Cl)cc2)n1	21.5	-35.5	35.6	-0.8	25.6	/
CCc1ccc(NC(=O)N(Cc2ccco2)C(C)c2cccs2)cc1 (stereo not given)	21.2	5.7	29.7	-4.1	41.7*	32.8*
Cc1nc2cc(C(=O)OCC(=O)NC34CC5CC(CC(C5)C3)C4)ccc2n1-c1ccccc1	27.8	-4.1	34.2	1.3	40.2*	31.9*
Cc1ccc(NC(=O)c2cnc(SCC(=O)c3ccccc3)n(C)c2=O)cc1	0.4	-9.9	-2.6	6.8	-1.9	/
COc1cccc(NC(=S)NC(=O)c2cncc(Br)c2)c1	36.9	-12.2	44.7	5.9	46.7*	6.8
C[C@H](CO)N1C[C@H](C)[C@@H](CN(C)C(=O)NC2CCCCC2)Oc2c(NS(=O)(=O)c3cccs3)cccc2C1=O	8.1	-4.2	-0.5	12.7	6.6	/
